# In the supplement of paper PMC8728848:
# The full list was thinned out, with the strongest signals kept by preference.
# Columns and labels:
# Assay in all cases: glycan array binding signal (z-score within array); higher = stronger binding
# Conditions in all cases: glycan notation: IUPAC condensed, linker removed
# Fuc(a1-2)Gal = target: Fuc(a1-2)Gal
# Procedure, shortened: (§1)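 The binding signal is a Z-score computed within each array and averaged over linkers. Arrays of the same protein sequence at different concentrations or buffers were also averaged together. Data originate from 3228 arrays in the Consortium for Functional Glycomics database, kept only where the protein sequence was available.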
# [1] = target: Fuc(a1-2)Gal(b1-3)GalNAc(b1-4)[Neu5Ac(a2-3)]Gal(b1-4)Glc
# Procedure, shortened: as §1
# [2] = target: Fuc(a1-2)Gal(b1-3)GlcNAc(b1-3)[Neu5Ac(a2-6)Gal(b1-4)GlcNAc(b1-6)]Gal(b1-4)Glc
# Procedure, shortened: as §1
# [3] = target: Fuc(a1-2)[Gal(a1-3)]Gal(b1-3)GlcNAc
# Procedure, shortened: as §1
# [4] = target: Fuc(a1-2)[Gal(a1-3)]Gal(b1-4)[Fuc(a1-3)]Glc
# Procedure, shortened: as §1
# [5] = target: Fuc(a1-2)[Gal(a1-3)]Gal(b1-4)[Fuc(a1-3)]GlcNAc(b1-3)GalNAc
# Procedure, shortened: as §1
# [6] = target: Fuc(a1-3)[Gal(b1-4)]Glc6S
# Procedure, shortened: as §1
# [7] = target: Fuc(a1-3)[Gal3S(b1-4)]Glc
# Procedure, shortened: as §1
# [8] = target: Gal(a1-3)[Gal(a1-4)]Gal(b1-4)GlcNAc
# Procedure, shortened: as §1
# [9] = target: Gal(a1-4)Gal(b1-4)GlcNAc(b1-2)Man(a1-3)[Gal(a1-4)Gal(b1-4)GlcNAc(b1-2)Man(a1-6)]Man(b1-4)GlcNAc(b1-4)GlcNAc
# Procedure, shortened: as §1
# Gal(b1-2)Gal = target: Gal(b1-2)Gal
# Procedure, shortened: as §1
# [10] = target: Gal(b1-3)GlcNAc(b1-3)Gal(b1-4)GlcNAc(b1-2)Man(a1-3)[Gal(b1-3)GlcNAc(b1-3)Gal(b1-4)GlcNAc(b1-2)Man(a1-6)]Man(b1-4)GlcNAc(b1-4)GlcNAc
# Procedure, shortened: as §1
# Gal(b1-4)Glc = target: Gal(b1-4)Glc
# Procedure, shortened: as §1
# [11] = target: Gal(b1-4)GlcNAc(b1-2)[Gal(b1-4)GlcNAc(b1-4)]Man(a1-3)[GlcNAc(b1-4)][Gal(b1-4)GlcNAc(b1-2)[Gal(b1-4)GlcNAc(b1-6)]Man(a1-6)]Man(b1-4)GlcNAc(b1-4)GlcNAc
# Procedure, shortened: as §1
# [12] = target: Gal(b1-4)GlcNAc(b1-3)Gal(b1-4)GlcNAc(b1-3)Gal(b1-4)GlcNAc(b1-3)Gal(b1-4)GlcNAc(b1-3)Gal(b1-4)GlcNAc(b1-2)[Gal(b1-4)GlcNAc(b1-3)Gal(b1-4)GlcNAc(b1-3)Gal(b1-4)GlcNAc(b1-3)Gal(b1-4)GlcNAc(b1-3)Gal(b1-4)GlcNAc(b1-6)]Man(a1-6)[Gal(b1-4)GlcNAc(b1-3)Gal(b1-4)GlcNAc(b1-3)Gal(b1-4)GlcNAc(b1-3)Gal(b1-4)GlcNAc(b1-3)Gal(b1-4)GlcNAc(b1-2)Man(a1-3)]Man(b1-4)GlcNAc(b1-4)[Fuc(a1-6)]GlcNAc
# Procedure, shortened: as §1
# [13] = target: Gal(b1-4)GlcNAc(b1-3)Gal(b1-4)GlcNAc(b1-3)Gal(b1-4)GlcNAc(b1-3)Gal(b1-4)GlcNAc(b1-3)Gal(b1-4)GlcNAc(b1-3)Gal(b1-4)GlcNAc(b1-2)Man(a1-3)[Gal(b1-4)GlcNAc(b1-3)Gal(b1-4)GlcNAc(b1-3)Gal(b1-4)GlcNAc(b1-3)Gal(b1-4)GlcNAc(b1-3)Gal(b1-4)GlcNAc(b1-3)Gal(b1-4)GlcNAc(b1-2)Man(a1-6)]Man(b1-4)GlcNAc(b1-4)GlcNAc
# Procedure, shortened: as §1
# Gal3S(b1-4)Glc6S = target: Gal3S(b1-4)Glc6S
# Procedure, shortened: as §1
# Gal3S6S(b1-4)GlcNAc = target: Gal3S6S(b1-4)GlcNAc
# Procedure, shortened: as §1
# Gal3S6S(b1-4)GlcNAc6S = target: Gal3S6S(b1-4)GlcNAc6S
# Procedure, shortened: as §1
# [14] = target: GalNAc(a1-3)GalNAc(b1-3)Gal(a1-4)Gal(b1-4)Glc
# Procedure, shortened: as §1
# GalNAc(b1-3)GlcNAc = target: GalNAc(b1-3)GlcNAc
# Procedure, shortened: as §1
# GalNAc(b1-4)Gal(b1-4)Glc = target: GalNAc(b1-4)Gal(b1-4)Glc
# Procedure, shortened: as §1
# [15] = target: GalNAc(b1-4)GlcNAc(b1-3)GalNAc(b1-4)GlcNAc
# Procedure, shortened: as §1
# Glc(a1-6)Glc(a1-6)Glc = target: Glc(a1-6)Glc(a1-6)Glc
# Procedure, shortened: as §1
# GlcNAc(b1-3)Fuc = target: GlcNAc(b1-3)Fuc
# Procedure, shortened: as §1
# [16] = target: GlcNAc(b1-3)Gal(b1-4)GlcNAc(b1-3)Gal(b1-4)GlcNAc(b1-2)Man(a1-3)[GlcNAc(b1-3)Gal(b1-4)GlcNAc(b1-3)Gal(b1-4)GlcNAc(b1-2)Man(a1-6)]Man(b1-4)GlcNAc(b1-4)[Fuc(a1-6)]GlcNAc
# Procedure, shortened: as §1
# [17] = target: GlcNAc(b1-3)Gal(b1-4)GlcNAc(b1-3)Gal(b1-4)GlcNAc(b1-3)Gal(b1-4)GlcNAc(b1-3)Gal(b1-4)GlcNAc(b1-2)Man(a1-3)[GlcNAc(b1-3)Gal(b1-4)GlcNAc(b1-3)Gal(b1-4)GlcNAc(b1-3)Gal(b1-4)GlcNAc(b1-3)Gal(b1-4)GlcNAc(b1-2)Man(a1-6)]Man(b1-4)GlcNAc(b1-4)[Fuc(a1-6)]GlcNAc
# Procedure, shortened: as §1
# [18] = target: GlcNAc(b1-3)Gal(b1-4)GlcNAc(b1-6)[GlcNAc(b1-3)]Gal(b1-4)GlcNAc
# Procedure, shortened: as §1
# [19] = target: GlcNAc(b1-3)[GlcNAc(b1-6)]GalNAc
# Procedure, shortened: as §1
# [20] = target: GlcNAc(b1-4)[GlcNAc(b1-6)]GalNAc
# Procedure, shortened: as §1
# [21] = target: GlcNAc6S(b1-3)Gal(b1-4)GlcNAc
# Procedure, shortened: as §1
# [22] = target: Kdn(a2-3)Gal(b1-4)[Fuc(a1-3)]GlcNAc
# Procedure, shortened: as §1
# [23] = target: Man(a1-3)[Man(a1-6)]Man(a1-6)[Man(a1-3)]Man
# Procedure, shortened: as §1
# [24] = target: Neu5Ac(a2-3)Gal(b1-3)GlcNAc6S
# Procedure, shortened: as §1
# [25] = target: Neu5Ac(a2-3)Gal(b1-4)GlcNAc(b1-2)[Neu5Ac(a2-3)Gal(b1-4)GlcNAc(b1-6)]Man(a1-6)[Neu5Ac(a2-3)Gal(b1-4)GlcNAc(b1-2)Man(a1-3)][GlcNAc(b1-4)]Man(b1-4)GlcNAc(b1-4)GlcNAc
# Procedure, shortened: as §1
# [26] = target: Neu5Ac(a2-3)Gal(b1-4)GlcNAc(b1-3)Gal(b1-4)GlcNAc(b1-6)[Gal(b1-3)]GalNAc
# Procedure, shortened: as §1
# [27] = target: Neu5Ac(a2-3)Gal(b1-4)GlcNAc(b1-6)GalNAc
# Procedure, shortened: as §1
# [28] = target: Neu5Ac(a2-6)Gal(b1-4)GlcNAc(b1-3)Gal(b1-4)GlcNAc(b1-3)Gal(b1-4)GlcNAc(b1-2)Man(a1-3)[Neu5Ac(a2-6)Gal(b1-4)GlcNAc(b1-3)Gal(b1-4)GlcNAc(b1-3)Gal(b1-4)GlcNAc(b1-2)Man(a1-6)]GalNAc
# Procedure, shortened: as §1
# [29] = target: Neu5Ac(a2-6)Gal(b1-4)GlcNAc(b1-3)[Neu5Ac(a2-6)Gal(b1-4)GlcNAc(b1-6)]GalNAc
# Procedure, shortened: as §1
# [30] = target: Neu5Ac(a2-8)Neu5Ac(a2-3)[Gal(b1-3)GalNAc(b1-4)]Gal(b1-4)Glc
# Procedure, shortened: as §1
# [31] = target: Neu5Ac(a2-8)Neu5Gc(a2-3)Gal(b1-4)GlcNAc
# Procedure, shortened: as §1
binder,measurement,setting,value
PX9961K-bvu-480-28-480 (Bacteroides vulgatus) (protein) NKIPTTMAFRTVTDVDNAVNGLYDLMSGSGYYGAAMFAYGDMKGDDMQSSEESGVCNTCYMFNHRPNSLNAGSLWGRPFYILREAWNILNAIAEGKIESGDEKKLNALKGETMAVIALCQFDLTRCFGYPYTKDKGASLGAPLIDHLVGTYENPPRSTVAQAYDFIIETLEEAVTLMSEEKNNGRMNKYAARALLARIYLYHDDNRKAFDLADQLIKDADTSGSYALYPHEKYVAAWSVEAKFGSESFFEIANSVDDTPGRDSWGYLLNWYGYQKGFVTQKYAEQMLADPGDVRGHLLEENKYAGKTVWWLYKLRGTDLKTAPLECNNVVLRLSEVYLIAAEAGCKLGGDAAVQGLGYLNEIVKRGNPDNEVTMADYTLDRVLDERSKELVGEGHRFFDLLRNGKTIVRKGGYHLPSVDEEVDWDFYKCVLPIPEDQFIFSPEMEQNPGYPKN,glycan array binding signal (z-score),Fuc(a1-2)Gal,-0.335
same,glycan array binding signal (z-score),[1],-0.817
same,glycan array binding signal (z-score),[2],-0.084
same,glycan array binding signal (z-score),[3],-0.605
same,glycan array binding signal (z-score),[4],0.151
same,glycan array binding signal (z-score),[5],-0.75
same,glycan array binding signal (z-score),[6],0.583
same,glycan array binding signal (z-score),[7],0.709
same,glycan array binding signal (z-score),[8],3.09
same,glycan array binding signal (z-score),[9],1.47
same,glycan array binding signal (z-score),Gal(b1-2)Gal,0.817
same,glycan array binding signal (z-score),[10],0.157
same,glycan array binding signal (z-score),Gal(b1-4)Glc,-0.177
same,glycan array binding signal (z-score),[11],0.328
same,glycan array binding signal (z-score),[12],1.61
same,glycan array binding signal (z-score),[13],1.2
same,glycan array binding signal (z-score),Gal3S(b1-4)Glc6S,0.273
same,glycan array binding signal (z-score),Gal3S6S(b1-4)GlcNAc,0.512
same,glycan array binding signal (z-score),Gal3S6S(b1-4)GlcNAc6S,1.05
same,glycan array binding signal (z-score),[14],-0.347
same,glycan array binding signal (z-score),GalNAc(b1-3)GlcNAc,0.085
same,glycan array binding signal (z-score),GalNAc(b1-4)Gal(b1-4)Glc,0.362
same,glycan array binding signal (z-score),[15],-0.336
same,glycan array binding signal (z-score),Glc(a1-6)Glc(a1-6)Glc,-0.638
same,glycan array binding signal (z-score),GlcNAc(b1-3)Fuc,1.16
same,glycan array binding signal (z-score),[16],1.89
same,glycan array binding signal (z-score),[17],0.909
same,glycan array binding signal (z-score),[18],1.77
same,glycan array binding signal (z-score),[19],-0.501
same,glycan array binding signal (z-score),[20],0.135
same,glycan array binding signal (z-score),[21],1.58
same,glycan array binding signal (z-score),[22],-0.426
same,glycan array binding signal (z-score),[23],2.06
same,glycan array binding signal (z-score),[24],0.976
same,glycan array binding signal (z-score),[25],1.59
same,glycan array binding signal (z-score),[26],-0.074
same,glycan array binding signal (z-score),[27],-0.742
same,glycan array binding signal (z-score),[28],1.68
same,glycan array binding signal (z-score),[29],-0.532
same,glycan array binding signal (z-score),[30],-0.283
same,glycan array binding signal (z-score),[31],19.1
